# ChEMBL document CHEMBL3988442, “University of Dundee, Small-Polar-MMV Screening Library” (2021)
# About 13,000 (27%) of roughly 48,000 compounds showed an effect of 50% or more. The list shows a part of the results.
# Test system: Wolbachia pipientis
# Assay: Anti-Wolbachia Cell-Based Screen
# Format: functional
# Set-up: scale not given: in the data most compounds retested in dose-response had high values
# Details: 5 µM
row,Structure (SMILES),Percent Effect
1,COc1cccc(-c2cc(NCc3nccn3C)n(C)n2)c1,-16.42%
2,COCC(=O)N1Cc2ccnn2CC(COCCN(C)C)C1.O=C(O)C(F)(F)F.O=C(O)C(F)(F)F (stereo not drawn),-12.14%
3,O=C(c1cccc(=O)[nH]1)N(Cc1ccsc1)CC1CCCO1 (stereo not drawn),-26.62%
4,CN1CCN(C(=O)c2nc3c(s2)CCCN3C(=O)C2CC2)CC1.O=C(O)C(F)(F)F,-2.349%
5,Cc1noc(CCCC(=O)N(CC2CCOC2)C2CC2)n1 (stereo not drawn),-3.8%
6,Cc1csc2c(C3CCCN(C(=O)Cn4cncn4)C3)nc(C)n12 (stereo not drawn),83.22%
7,O=C(NCCc1nncn1C1CC1)C1(c2ccccc2)CCC1,-10.81%
8,CN(c1ccc(CNC(=O)c2ccc(O)nc2)cc1)C1CCCCC1,6.661%
9,COc1ccc(C2(C(=O)N3C[C@@H](C(=O)O)[C@H](C(C)C)C3)CC2)cc1,6.312%
10,CC1c2ncc(CN3CCN(C)CC3)n2CCN1Cc1ccc(F)cc1.O=C(O)C(F)(F)F.O=C(O)C(F)(F)F.O=C(O)C(F)(F)F (stereo not drawn),94.11%
11,CC(=O)N1CCC(=O)N(C2CCCC2)Cc2ccccc21,106.7%
12,Cc1ccc(C)c(C(NC2CCCC2)c2cccnc2)c1 (stereo not drawn),-43.53%
13,Cn1ccnc1CN1CCC2(CC1)CC(Nc1ccccn1)CO2 (stereo not drawn),-5.655%
14,CN(C)C1CCC2(CCN(Cc3cccnc3)CC2)c2ccccc21.O=C(O)C(F)(F)F.O=C(O)C(F)(F)F.O=C(O)C(F)(F)F (stereo not drawn),103.9%
15,COCc1ncc(CN2CCN(C)C(=O)C2C)cn1 (stereo not drawn),4.151%
16,CN1CCCN(c2nc(C3CCCC3)nc3c2cnn3C)CC1,2.389%
17,Cc1nc(C(=O)N2CCCC2c2c(C)nn(C)c2C)ccc1C#N (stereo not drawn),-5.29%
18,COc1ccccc1-c1cc(C(=O)N2CCCC2)c2cnn(C)c2n1,117.8%
19,CC(=O)c1cccc(OCCCC(=O)N(C)C2CCN(C)CC2)c1,-6.579%
20,O=C(NCCOc1ccc(C(F)(F)F)cn1)c1ccoc1,0.7109%
21,CC(C)(C)C(=O)NCCC1CN(Cc2ccccc2F)CCO1 (stereo not drawn),-7.627%
22,COc1ccc(-c2nonc2N)cc1,116.2%
23,Cc1ccc(S(=O)(=O)N(C)Cc2nccs2)cc1N(C)C,7.403%
24,c1cnn(Cc2ccc(CN3CCC4(CCCNC4)C3)cc2)c1 (stereo not drawn),7.706%
25,CCC(C)S(=O)(=O)N1CCc2nc(C3CCNCC3)ncc2C1.Cl (stereo not drawn),105.9%

row,Structure (SMILES),Percent Effect
1,N#Cc1ccc(S(=O)(=O)Nc2cnn(C3CCOCC3)c2)cc1,136.3%
2,Cc1ccc(Sc2ccc(CN3CCC4(CC3)NCCNC4=O)o2)cc1,-3.78%
3,CC(C)(C)c1cn2nc(N3CCC[C@@H]3CO)sc2n1,-4.736%
4,CCc1nc(C2CCCN2C(=O)CCCOc2cccc(F)c2)no1 (stereo not drawn),-10.09%
5,CC(C(=O)NCCOc1cccc(Cl)c1)n1cncn1 (stereo not drawn),-0.6619%
6,Cc1noc([C@@]23CCO[C@@H]2CCN(C(=O)C2CCOCC2)C3)n1,-2.403%
7,Cc1ccc(CN2CCC3(CC2)CC3CN(C)Cc2cccnc2)o1.O=C(O)C(F)(F)F.O=C(O)C(F)(F)F.O=C(O)C(F)(F)F (stereo not drawn),5.127%
8,CCCN(CCC)S(=O)(=O)NC(C)C(=O)N(C)C (stereo not drawn),-7.467%
9,CCC1CN(CC(=O)NCCC#N)CCO1 (stereo not drawn),-6.003%
10,CC(C)(C)n1ncc2c(=O)[nH]c(NC3CC=CC3)nc21,3.92%
11,Cc1cc(NC(=O)[C@H]2CCCCN2C(=O)OC(C)(C)C)no1,12.93%
12,CN(Cc1nccn1C)c1ccc(-c2nccn2C)nn1,-5.677%
13,COCCNC(=O)[C@H]1C[C@H]2OCC[C@H]2N(Cc2ccoc2)C1.O=C(O)C(F)(F)F,2.424%
14,Cl.Cl.Cn1cc(C(=O)NCc2cncc3c2CCN(CC2CC2)C3)cn1,108.8%
15,CN(CCCOc1ccccc1)S(=O)(=O)N1CCOCC1,2.231%
16,COc1cc(-c2nc3c([nH]2)CCCNC3=O)cc(OC)c1OC,91%
17,CN(C)Cc1nn(C)c2c1CN(C(=O)c1cccc(C#N)c1)C2,110.3%
18,O=C(c1cn(-c2ccccc2)nn1)N1CCCC(n2cccn2)C1 (stereo not drawn),123.4%
19,CNc1nc(C(=O)NCC2CCOc3ccccc3C2)cs1 (stereo not drawn),3.092%
20,Cc1ccc2[nH]c(=O)cc(C(=O)N[C@@H]3C[C@@H](CO)N(C)C3)c2c1,108.3%
21,COCC1c2c(cnn2CC2CC2)CCN1Cc1nccs1.O=C(O)C(F)(F)F.O=C(O)C(F)(F)F (stereo not drawn),-17.24%
22,CO[C@H]1CN(S(=O)(=O)c2cn(C)cn2)[C@@H]2CCCO[C@H]12,-0.7123%
23,CC(C)c1nn(C)c(N2CCOCC2)c1CNCC(=O)N(C)C,-5.66%
24,Cc1ccc2[nH]c(CO[C@H]3CN(c4ccc(C#N)cn4)C[C@H]3F)nc2c1,0.4241%
25,CN(C)C1CCN(C(=O)c2cc(-c3ccn(C)n3)n3ccccc23)CC1.O=C(O)C(F)(F)F,86.54%

row,Structure (SMILES),Percent Effect
1,CCCS(=O)(=O)c1ncc(CN2CCC(CO)CC2)n1CC1CCCO1 (stereo not drawn),10.89%
2,Cc1nsc(N2CCN(C(=O)Nc3cccc(F)c3)CC2)n1,-8.293%
3,CCc1nnc2n1CCN(Cc1csc(Cc3ccccc3)n1)C2,110.3%
4,CN(C)C(=O)C1(CCCc2ccncc2)CCCN1 (stereo not drawn),-8.359%
5,COCC1CN(C(=O)[C@H]2CCCO2)Cc2nnn(CC3CC3)c21 (stereo partly drawn),-4.44%
6,O=C(Cc1cccc(F)c1F)NC1COc2ccccc2C1=O (stereo not drawn),2.844%
7,Cc1ccc(CNCC2Cn3nnc(-c4cccc(F)c4)c3CO2)o1.O=C(O)C(F)(F)F (stereo not drawn),-4.594%
8,CC(C)c1nn(C)c(N(C)C)c1CNCCC(=O)NC1CCCC1,-3.602%
9,Fc1ccc(CN2CC[C@H]3O[C@@H](COCc4cccnc4)CC[C@H]32)cc1.O=C(O)C(F)(F)F.O=C(O)C(F)(F)F,0.3958%
10,Cc1ncsc1C(=O)NCC1SCCc2ccccc21 (stereo not drawn),15.22%
11,O=C(NCCN1CCc2ccccc2C1)c1scnc1Cl,7.313%
12,COCC1c2c(cnn2CC2CC2)CCN1Cc1ccc(C)o1.O=C(O)C(F)(F)F.O=C(O)C(F)(F)F (stereo not drawn),107.5%
13,CCC(O)CNc1ccc(-c2nc(CC(C)C)no2)cn1 (stereo not drawn),-5.208%
14,O=C(C1CCOC1)N1CCN(CC2CC2)c2ccccc21 (stereo not drawn),109.4%
15,CC(C)Cc1cc(C(=O)NCC(c2ccc(F)cc2)N(C)C)n(C)n1 (stereo not drawn),-14.68%
16,Cc1nc(CNc2nc(-c3ccco3)nc3c2CCNCC3)n[nH]1,7.543%
17,O=S(=O)(Nc1ccccn1)c1cc(Cl)cc2c1OCC2,-2.666%
18,CCN1C(=O)CCC12CCCN(S(=O)(=O)c1cccc(C)c1)CC2 (stereo not drawn),-13.05%
19,O=C1Nc2ccccc2CNC12CCN(CC1CCCC1)CC2,118.7%
20,Cc1ccc(Cl)c(NC(=O)NC2(C)CCOC2)c1 (stereo not drawn),-14.51%
21,CCCc1noc(CCC(=O)N2CCCC2Cn2cc(C)cn2)n1 (stereo not drawn),127.2%
22,OCCOCc1n[nH]c2c1CN(Cc1cccs1)C2,-8.945%
23,Cc1cc(C(C)NC(=O)Cn2nc(C)c3ccccc3c2=O)c(C)o1 (stereo not drawn),-1.65%
